From ChEMBL document CHEMBL3988442, “University of Dundee, Small-Polar-MMV Screening Library” (2021)
Out of some 48,000 compounds screened, about 13,000 (27%) showed an effect of 50% or more. The list shows a part of the results.

Tested on: Wolbachia pipientis
Experiment: Anti-Wolbachia Cell-Based Screen
Assay type: functional
Set-up: scale not given: in the data most compounds retested in dose-response had high values
Details: 5 µM

| SMILES | Percent Effect |
| --- | --- |
| CC(=O)N(Cc1noc(C)n1)C1CCN(Cc2c(C)noc2C)C1 (stereo unspecified) | 106.6% |
| Oc1cccc(-c2cc(CC3(N(CC4CC4)CC4CC4)COC3)no2)c1 | 2.791% |
| COCCN1CCc2nc(SCc3ccc(F)cc3)[nH]c(=O)c2C1 | 106% |
| O=C1CC2(CCN(C(=O)c3ccccn3)C2)Nc2ccccc2N1 (stereo unspecified) | 110.2% |
| COc1ccccc1C(CNC(=O)NCc1cc[nH]n1)N1CCCC1 (stereo unspecified) | 5.725% |
| CC(C)N1CCC(C(=O)N2CCc3c(nc(CC4CC4)[nH]c3=O)C2)CC1 | -3.187% |
| Cc1ncc(CNC2CCCN(Cc3noc(C4CC4)n3)C2)s1 (stereo unspecified) | -12.11% |
| CN(Cc1cccc2ncccc12)C(=O)CCC(F)(F)F | -3.963% |
| C[C@@H](NC(=O)c1ccc(Cl)cc1)c1onc(-c2cccnc2)c1C(=O)O.Cl | -10.74% |
| O=S(=O)(Nc1cn[nH]c1)c1ccc(Br)c(F)c1 | -16.59% |
| O=C(O)C(F)(F)F.O=C(c1cscn1)N1CCC2(CN(Cc3nccs3)C2)C1 | 5.214% |
| CCN(Cc1noc(C)n1)C(=O)CCn1c(C)cc2ccccc21 | -6.675% |
| CC1N(CC2CC2)C(=O)COC12CCN(C(=O)c1cnccn1)CC2 (stereo unspecified) | -1.759% |
| CC(=O)NC1CCN(C(=O)Nc2cccc(SC(F)F)c2)CC1 | -5.711% |
| Cn1cccc1C(=O)N1CCO[C@@H]2CN(Cc3ccco3)C[C@@H]2C1 | 74.97% |
| Cc1nc(C)n(CC2CCCCN2CCCC#N)n1 (stereo unspecified) | 3.604% |
| Cc1cc(NC(=O)NCC(c2ccccc2)N2CCOCC2)n(C)n1 (stereo unspecified) | 108.2% |
| CSCC(C)(O)CNC(=O)c1ccc(F)cc1Cl (stereo unspecified) | 16.17% |
| O=C(O)C1(n2ccc(-c3ccco3)n2)CCN(Cc2cccs2)CC1 | 77.42% |
| O=C(CCN1CCCCC1)N1CCC(Cc2ccc(CO)cc2)C1 (stereo unspecified) | -4.228% |
| Cc1ncncc1C(=O)N1CCCN(Cc2nccn2C(C)C)CC1 | -12.73% |
| CCc1ccc(CN2CCN(C(=O)C(C)C)[C@@H]3CS(=O)(=O)C[C@@H]32)cc1 | -2.722% |
| COc1ccc(N2CCC(N3CCOC(C(F)(F)F)C3)CC2)cc1 (stereo unspecified) | 26.01% |
| O=C(O)C(F)(F)F.O=C(O)C(F)(F)F.O=C(c1cccnc1)N1CC[C@H](OCC2CC2)[C@@H]1Cc1cccnc1 | -13.6% |

| SMILES | Percent Effect |
| --- | --- |
| Cn1ccc(C(=O)NCc2ccc(N3CCCC3)nc2)cc1=O | -7.824% |
| CCc1noc(C)c1C(=O)N1CCC(c2[nH]ncc2S(C)(=O)=O)C1 (stereo unspecified) | 111.9% |
| COc1ncccc1C(=O)N1CC(c2nc(-c3ccccn3)no2)C1 | -3.614% |
| CSc1ncc(CNC(C)c2cnn(-c3ccccc3)c2C)cn1 (stereo unspecified) | 31.2% |
| COC(=O)c1cccc(C(=O)N(C)Cc2ccsc2)c1 | 77.93% |
| CC1CCN(C(=O)CSc2nc3c(cnn3CCO)c(=O)[nH]2)CC1 | 123.1% |
| O=C(c1cccc2cccnc12)N1CCCN(c2cccnn2)CC1 | 11.56% |
| O=C(c1ccnc(C2CCNCC2)c1)N1CCCC(CO)C1 (stereo unspecified) | 100.1% |
| O=C(CN1C(=O)CCC1=O)NCc1cc(C2CC2)n(C2CCCC2)n1 | -8.442% |
| O=C1COC2(CCN(C(=O)c3ccoc3)CC2)CN1Cc1cccnc1 | 89.17% |
| CS(=O)(=O)Nc1cccc(CNC(=O)c2cccs2)c1 | 8.71% |
| CN1CCC(c2nc3ccc(-c4cccc(F)c4)cn3n2)CC1.O=C(O)C(F)(F)F | 117.6% |
| CNC(=O)C1Cn2ccnc2C2(CCN(C(=O)c3ccccn3)CC2)O1 (stereo unspecified) | -8.502% |
| CC(=O)N1N=C(COc2ccc(C)cc2)OC1c1ccc(N(C)C)cc1 (stereo unspecified) | 128.5% |
| O=C(O)C(F)(F)F.O=C(c1ccoc1)N1C[C@@H]2[C@@H](C1)OCC(=O)N2Cc1cccnc1 | -4.595% |
| O=C(CCc1ccccc1)C1CCCN(C(=O)c2ncc(F)cc2F)C1 (stereo unspecified) | -13.78% |
| Cn1nccc1CNC(=O)CCn1nc(C(F)(F)F)cc1C1CC1 | 108.8% |
| Cc1nc(CN2CCCC(NCCOCC(F)(F)F)C2)no1 (stereo unspecified) | -2.958% |
| O=C(c1cccc2c1OCCO2)N1CCCC(n2cccn2)C1 (stereo unspecified) | 108.1% |
| CCN(CC)Cc1cc(C(=O)N2CC(C)(C)[C@@](C)(O)C2)c(C)o1 | -3.4% |
| COCCN(Cc1sccc1C)C(=O)C1CCCN(C(N)=O)C1 (stereo unspecified) | 10.64% |
| CC(NCc1ccco1)c1nnc2n1CCCC2 (stereo unspecified) | -19.1% |
| CCn1nc(CC(C)C)cc1C(=O)NCCCOC | -13.1% |
| CC(C)NC(=O)N1CCc2c(CNc3ncccn3)cncc2C1.Cl | -8.609% |

| SMILES | Percent Effect |
| --- | --- |
| CC(C)C(C(=O)N1CCN(c2ccncc2)CC1)n1cncn1 (stereo unspecified) | -6.945% |
| COc1ccc(C(=O)NCc2cc(N3CCOCC3)ncn2)o1 | -2.324% |
| CC(=O)N1CCC(c2nccnc2Oc2ccccc2)CC1 | -11.76% |
| CC(C)CN1CCO[C@H]2CCN(c3cnccn3)CC[C@@H]21.O=C(O)C(F)(F)F | 107% |
| Cc1nc(CNC(C(=O)N2CCOCC2)C(C)C)no1 (stereo unspecified) | -7.712% |
| COc1ccc(S(=O)(=O)NCC(O)c2sccc2C)cc1Cl (stereo unspecified) | 7.194% |
| COc1ccccc1OC1CCN(C(=O)c2cnc(C)cc2C)CC1 | -3.522% |
| CC(C)[C@@H]1CN(C(=O)c2ccc3c(c2)CCCO3)C[C@H]1NS(C)(=O)=O | 0.04909% |
| Cc1cccc(CN2CCCC3(CCN(CC(=O)N(C)C)C3=O)C2)n1.O=C(O)C(F)(F)F (stereo unspecified) | -13.27% |
| Cc1ccc(S(=O)(=O)NC[C@H]2OC[C@@H](NCc3cccs3)[C@@H]2O)cc1 | 7.979% |
| CCOC(=O)C1(Cc2cccc(Cl)c2)CCCN(Cc2ncc[nH]2)C1 (stereo unspecified) | -2.445% |
| CC(C)COC(C)C(=O)NCCNS(C)(=O)=O (stereo unspecified) | 116.1% |
| Cc1oc(C(=O)O)cc1S(=O)(=O)Nc1cccc(-n2nccc2C)c1 | -0.5451% |
| COc1c(CNC2CCCc3ccccc32)c(C(C)C)nn1C (stereo unspecified) | -2.774% |
| CN(C(=O)Cn1nc(-c2ccc(F)cc2)oc1=O)c1ccccc1 | -62.32% |
| CCCC(O)CNc1cncc(Br)c1 (stereo unspecified) | -5% |
| OC1(CNCc2ccc(F)c(C(F)(F)F)c2)CCSCC1 | 2.477% |
| CCOC1CCN(C(=O)c2csc(S(N)(=O)=O)c2)CC1 | 18.04% |
| COC(=O)c1ccc(CNC(=O)CN2C[C@@H](NC(C)=O)[C@H](C(C)C)C2)o1 | 2.567% |
| c1ccc(CCc2noc(CN3CCC(N4CCSCC4)CC3)n2)cc1 | -3.456% |
| O=C(NCCOc1ccc(C(F)(F)F)cn1)c1ccoc1 | 0.7109% |
| O=C1CCNc2ccc(F)cc2CN1Cc1ccccc1 | 102.2% |
| CC(=O)N[C@@H]1CN(C(=O)c2cc3ccccc3[nH]2)C[C@H]1c1ccc(C)o1 | 5.04% |
| COc1ccc(CN2CCO[C@@H]3C[C@@H](C(=O)NC(C)C)C[C@H]32)cc1.O=C(O)C(F)(F)F | -0.6614% |

| SMILES | Percent Effect |
| --- | --- |
| O=C(CSCC1CC1)N1C[C@@H]2CC[C@H](C1)N(Cc1ccccn1)C2=O | 4.164% |
| COc1cc(N2CC[C@H]3O[C@@H](C(=O)NC4CCCC4)CC[C@H]32)ncn1.O=C(O)C(F)(F)F | 90.73% |
| CCOC(=O)CC(NC(=O)c1cn(Cc2ccccc2F)nn1)C(C)C (stereo unspecified) | 0.973% |
| CC(C)N(CC(N)=O)CC(=O)NCCc1c(F)cccc1F | 4.922% |
| CC(=O)c1cc(Br)cc(F)c1OCC(=O)NC1CC1 | 100.7% |
| CC(C)N(C)CC(=O)NCC(O)c1cc2ccccc2s1 (stereo unspecified) | -11.06% |
| Cc1cnn(C2CCCN(C(=O)c3cc(-c4ccco4)[nH]n3)C2)c1 (stereo unspecified) | 10.35% |
| Cc1c[nH]c(CN2CCOC(c3ccc(Cl)c(Cl)c3)C2)c(C)c1=O (stereo unspecified) | 94.99% |
| Cc1ncsc1CCN(C)C(=O)CN1CC2(CCCC2)CC1=O | -2.773% |
| CCC(C)(N)c1nc(=O)c(C(C)C)c(C)[nH]1.Cl (stereo unspecified) | -21.29% |
| COCCN1CCC12CCN(C(=O)c1ccsc1)CC2.O=C(O)C(F)(F)F | -8.3% |
| O=C(NCc1ccccn1)c1cncc(C2CCCN2)n1 (stereo unspecified) | 138.1% |
| Cc1cc(N(C)C)nc(N2CCN(C(C)c3nc(C)no3)CC2)n1 (stereo unspecified) | 5.095% |
| CCN(CC)C(=O)CNC(=O)c1c[nH]c2ccc(OC)cc12 | -4.616% |
| COc1ccccc1CNC(=O)C[S+]([O-])Cc1cc(C)on1 (stereo unspecified) | 100.1% |
| Cn1cc(C(=O)N2CCN(c3ccccc3)CC2)ccc1=O | -6.133% |
| CCCc1nnc(N2CCC(C3CCN(C)CC3)CC2)o1 | -0.3277% |
| N#Cc1cc(NC(=O)c2ccncc2)ccc1N1CCC(O)CC1 | -6.115% |
| CCn1ccnc1CNc1nccc(-c2c(C)nn(C)c2C)n1 | -9.163% |
| Cc1cc(C(=O)NCC2Cn3nnc(C)c3CO2)no1 (stereo unspecified) | 3.49% |
| Cc1cccc2ncnc(N3CCOC(C)C3)c12 (stereo unspecified) | 0.1008% |
| CN1CC2(CCCN(Cc3ccc(Oc4ccccc4)cc3)C2)OC1=O (stereo unspecified) | 64.08% |
| FC1(F)CCN(Cc2cccnc2)CC12CCN(c1cnccn1)C2.O=C(O)C(F)(F)F.O=C(O)C(F)(F)F.O=C(O)C(F)(F)F (stereo unspecified) | 109.7% |
| Cc1ccc(CN2CCc3[nH]nc(C(=O)N(C)C)c3C2)o1.O=C(O)C(F)(F)F | 3.694% |
